# Compound activity as filed in PubChem.
# Most compounds without a hit are left out; they make up all but 2.8% or so of the library.
# EP2 antag = blocks the human prostaglandin E2 receptor EP2. P43116. C6 glioma cells expressing human EP2, cAMP TR-FRET; cells stimulated with saturating PGE2. inhibition, % at 25 µM. 0.52% of 260,000 active;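 active = percent inhibition above 40 after rounding to a whole number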;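 note: rat C6 glioma host cells with rolipram phosphodiesterase inhibitor present; the protocol text gives 20 µM as final concentration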
# Wee1 degr inh = blocks degradation of human Wee1 kinase | reporter increase, % at 5 µM | P30291 | AID 1321 | 1.2% of 220,000 active | HeLa Luc-Wee1K328M stability, luciferase luminescence; 100% = proteasome inhibitor MG132 effect;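 active = activation above the mean of all tested compounds plus 3 SD, set per screening run, cut at about 8.8% in these data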;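 note: cells exposed to compound for 20 h before luminescence read; 0% = DMSO alone and 100% = MG132 at 30 µM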
# EP2 modulator = EP2 receptor (human) modulation; EP2-expressing cells, cAMP HTRF FRET, PGE2 co-stimulation; P43116; induction, % at 25 µM; 0.83% of 260,000 active;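 active = compounds whose cAMP rise, as percent of the full-agonist control response, exceeds 60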;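 note: rat C6 glioma line stably carrying human EP2 under a CMV promoter; the protocol text gives 20 µM as final concentration; 100% = response of wells given 1 µM PGE2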
# NCF1 inh = blocks human p47phox regulatory protein of NADPH oxidases. p47phox/p22phox peptide binding, fluorescence polarization, 2 h. inhibition, % at 24.7 µM. AID 1274. 0.53% of 220,000 active. P14598;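 active = inhibition above about 30%, limit read from the data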;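 note: 0% = p47phox with labelled peptide and 100% = labelled peptide alone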
# Furin inh = human furin inhibition; P09958; purified furin, fluorogenic substrate cleavage; inhibition, % at 20 µM or 30 µM; 0.061% of 220,000 active; in the data active = inhibition above about 25%
# Target sequence (P09958 108-714 limits assumed): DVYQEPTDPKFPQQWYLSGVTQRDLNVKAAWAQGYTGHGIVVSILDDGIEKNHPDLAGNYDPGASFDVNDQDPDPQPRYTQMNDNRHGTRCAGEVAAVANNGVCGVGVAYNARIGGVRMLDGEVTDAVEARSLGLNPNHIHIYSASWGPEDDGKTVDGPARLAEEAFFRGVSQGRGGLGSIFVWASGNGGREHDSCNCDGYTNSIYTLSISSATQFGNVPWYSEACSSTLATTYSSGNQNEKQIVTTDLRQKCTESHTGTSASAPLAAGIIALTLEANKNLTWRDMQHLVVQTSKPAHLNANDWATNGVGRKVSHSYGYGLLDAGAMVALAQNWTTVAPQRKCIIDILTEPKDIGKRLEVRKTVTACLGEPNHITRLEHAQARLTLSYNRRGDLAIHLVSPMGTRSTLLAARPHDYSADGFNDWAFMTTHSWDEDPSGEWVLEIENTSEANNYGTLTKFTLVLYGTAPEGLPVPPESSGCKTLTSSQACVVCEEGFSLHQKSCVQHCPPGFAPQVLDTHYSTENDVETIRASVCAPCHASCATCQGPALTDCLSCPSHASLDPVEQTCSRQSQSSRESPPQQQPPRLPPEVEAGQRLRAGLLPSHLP
# HSV augment = HSV replication enhancement; HSV replication augmentation in cells, fold increase; maximum fold increase; 0.005% of 220,000 active; in the data active = maximum fold increase above about 1.5; inconclusive = no clear call, values can overlap the other calls; tested in PC3 cells
# EP2 confirm = EP2 receptor cAMP induction, counter-screens negative; shares compounds with EP2 modulator; C6 glioma EP2 cells, cAMP HTRF induction; plus low (about EC15) PGE2 agonist; calls only at 20 µM (by protocol); 47% of 1,300 active;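 active = cAMP induction above 50% in the main assay while under 30% in all four parallel counter assays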;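 note: rat C6 glioma cells stably expressing human EP2 receptor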
# An asterisk follows results filed as active; i = inactive; ? = inconclusive; · = not tested or not shown; + = active, no number.
SMILES,EP2 antag,Wee1 degr inh,EP2 modulator,NCF1 inh,Furin inh,HSV augment,EP2 confirm
CCC(C)Nc1nc(-c2cccnc2)nc2ccccc12 (centres undefined),7,·,20,·,·,·,·
O=C(OCc1ccccc1Cl)c1ccccc1C(=O)c1ccccc1,4,0,82*,-8,-2,i,+
Cc1ccc(C(=O)O)cc1NC(=S)NC(=O)c1ccc([N+](=O)[O-])cc1Cl,1,3,9,-1,-18,i,·
C=CCSc1nc2ccccc2n1S(=O)(=O)c1ccc(Cl)cc1,11,6,75*,15,-23,i,i
N=c1n(Cc2ccc(Cl)cc2)c2ccccc2n1CC(O)COc1ccccc1 (centres undefined),8,2,-63,1,-14,i,·
CC1CCc2c(sc(NC(=O)c3ccco3)c2C#N)C1 (centres undefined),13,·,-63,·,·,·,·
O=C(CSc1nc2ccccc2c(=O)n1-c1ccccc1)N1CCCc2ccccc21,2,-1,-8,-36,-14,i,·
Cc1cc(Br)c2nc3c(c(C(=O)O)c2c1)CCCCC3,19,-1,77*,-6,-16,i,i
O=C(Nc1nc(-c2ccc(Cl)cc2)cs1)c1ccc2nccnc2c1,11,·,-52,·,·,·,·
FC(F)(F)c1nc(=S)c2ccccc2[nH]1,17,-2,71*,9,-20,·,i
CCCOc1ccc(/C=N/Nc2ccc(C(=O)O)cc2)c(OCCC)c1,15,-4,88*,-6,-28,i,+
COc1ccc2c(C)cc(SCC(=O)Nc3ncc(Cl)cc3Cl)nc2c1,14,0,68*,-31,-6,i,i
CC(C)Cc1nnc(NC(=O)c2cc(-c3ccccc3)nc3ccccc23)s1,3,2,-27,-1,-10,i,·
Cc1ccc(/C=N/Nc2cccc3cccnc23)c(O)c1,4,0,15,-12,-14,i,·
O=c1cc(N2CCCCC2)c(-c2ccccc2)nn1Cc1ccc(F)cc1,7,-2,88*,-7,-9,i,+
C=CCC1(C)C(=O)N(c2ccccc2)c2ccccc21 (centres undefined),4,6,69*,-1,-3,i,i
CCCCn1c(-c2csc3c2CCCC3)n[nH]c1=S,2,6,55,-7,-16,i,i
Cc1cc(C)c(N=C2CCCN2Cc2ccccc2)c(C#N)c1,8,5,78*,6,-11,i,+
O=[N+]([O-])c1ccc(Cl)c2c1C1C=CCC1C(c1ccccn1)N2 (centres undefined),11,3,75*,0,-19,i,+
COc1ccccc1C(=O)N1CCN(C(C)C)CC1,16,·,-10,·,·,·,·
COc1ccc(C2=NOC(C(=O)NCc3cccs3)C2)cc1OC (centres undefined),9,1,3,-8,-15,i,·
CCn1c(-c2ccccc2)c(C(=O)CCl)c2ccccc21,12,0,78*,2,-33,i,+
C=CCc1c(C)nc(C)[nH]c1=O,7,·,2,·,·,·,·
COc1cccc(C(=O)N2CCC(n3nnc4ccccc4c3=O)CC2)c1,8,·,-6,·,·,·,·
CCOC(=O)c1c(NC(=O)COC(=O)Cn2c(C)nc3ccccc32)sc2c1CCCC2,9,-1,55,15,0,i,+
SMILES,EP2 antag,Wee1 degr inh,EP2 modulator,NCF1 inh,Furin inh,HSV augment,EP2 confirm
O=S1(=O)CCN(Cc2cccc(Cl)c2)CC1,8,-3,86*,-4,-15,i,i
CCCCNc1nc(-c2ccccc2)c(C(=O)OCC)cc1C#N,6,0,65*,-10,-15,i,+
CC1(O)C(=O)c2ccccc2N(c2ccccc2)C1=O (centres undefined),10,2,16,-2,-6,i,·
Cc1cc(C)c(S(=O)(=O)N(Cc2cc3cccc(C)c3[nH]c2=O)CC2CCCO2)c(C)c1 (centres undefined),6,·,21,·,·,·,·
O=C(c1ccc(Cl)cc1)c1oc2ccccc2c1CS(=O)c1ccc(Cl)cc1 (centres undefined),9,-1,73*,4,-4,i,+
CCOC(=O)CSc1ncnc2c1sc1nc(N3CCOCC3)c3c(c12)CCCC3,10,3,75*,-7,-19,i,+
Cn1c(=O)[nH]c(=O)c2c1nc(CN1CCN(c3cccc(Cl)c3)CC1)n2CCCc1ccccc1,6,-2,70*,-14,-27,i,+
O=c1[nH]c2ccc(Cl)cc2c(-c2ccccc2)c1N1CCN(c2ccccn2)CC1,7,-1,73*,-3,0,i,i
Cc1ccc(C(=O)C2=C(O)C(=O)N(CCCn3ccnc3)C2c2ccc(OC(C)C)cc2)o1 (centres undefined),13,0,65*,-4,-6,i,i
COc1ccc(C(=O)/C=C/Nc2ccc(S(=O)(=O)Nc3nc(C)cc(C)n3)cc2)cc1OC,14,-1,10,-4,-13,i,·
Cc1ccc2c(c1)-c1nc3ccccc3cc1C2=NC1CCCCC1,4,-3,70*,0,-16,i,i
Cc1cc(N2CCOCC2)nc(NCc2ccccc2)n1,24,-1,-59,-6,-24,i,·
CCN(CC)c1ccc(/C=C2\C(=O)c3ccc(C(=O)O)cc3C2=O)cc1,11,-3,74*,-216,-33,?,+
Cn1c(=O)[nH]c(=O)c2c1nc(N1CCCCCC1)n2Cc1cccc2ccccc12,-4,2,66*,6,-16,i,i
Cn1c(-c2ccccc2)c(C(=O)CCl)c2ccccc21,2,-1,21,0,-20,i,·
N=c1sccn1CC(=O)Nc1ccc2c(c1)CCC2,7,1,4,-6,-21,i,·
CN(Cc1cccs1)c1nc(-c2cccnc2)nc2ccccc12,4,-4,74*,-9,-17,i,+
Cc1ccc(C(=O)N2CCN(Cc3ccc4c(c3)OCO4)CC2)o1,9,-1,-36,9,-12,i,·
C=CCC(NCc1ccccc1)c1ccc(Cl)cc1 (centres undefined),1,-3,72*,-14,-22,i,i
Cc1cccc(N=N/C(=C\O)C(=O)c2ccc(Br)cc2)c1,6,3,97*,-9,-44,·,+
COc1ccc(-c2nc3ccccc3n2Cc2ccccc2)cc1,13,-2,69*,-2,-3,i,+
COC(=O)c1sccc1NC(=O)c1cc2c(s1)CCCC2,·,-3,54,-13,3,·,i
C(=N\N(Cc1ccccc1)c1ccccc1)/c1cccnc1,11,1,70*,-9,-11,i,+
CN(Cc1ccccc1)C(=S)Nc1cccnc1,3,4,-13,-10,-18,i,·
